# The entries come from a sample that favours hits as a whole.
# Dicer processing = blocks human Dicer maturation of pre-miR-21 | Q9UPY3 | cat-ELCCA pre-miR-21 Dicer processing, chemiluminescence; active compounds read high | z-score at 25 µM | hit rate 6% among 47,000 | AID 1347074; in the data active means z-score above about 3, passing the limit was not always enough;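 further: plate controls were vehicle for no effect and no enzyme for full effect; higher signal means more uncleaved substrate so more Dicer inhibition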
# Numbers without * were called inactive; ! = not confirmed by another sample.
SMILES,Dicer processing
NC(=O)c1c2ccccc2nc2ccccc12,-0.57
CC(C)Cc1nc(SCC(=O)c2ccccc2)n[nH]1,-0.18
Cc1ccc(-c2nc3ccccc3o2)cc1N,-0.44
O=C(Nc1ccc(Cl)cc1)c1nn2c(c1Cl)NC(c1ccco1)CC2C(F)(F)F (stereo not given),3.8*
CC(=O)N(C(C)=O)c1ccc2c3c(cccc13)CC2,3
Cc1ccc(-c2nnc(SCC(=O)O)o2)cc1,0.56
O=C1CCCc2nc3c(cc21)C(=O)CCC3,4*
COC(=O)c1ccc(COC(=O)CCc2nc3ccccc3[nH]c2=O)cc1,2.7
OCCN1CCN(c2ncc(C(F)(F)F)cc2Cl)CC1,7.3
FC(F)(F)c1ccc(CSc2ncc(C(F)(F)F)cc2C(F)(F)F)cc1,-1.1
Cc1ccccc1Cn1c(-c2cncs2)nc2ccccc21,0.83
O=C(NCc1cccs1)c1cc2n(n1)C(C(F)(F)F)CC(c1ccc(Cl)cc1)N2 (stereo not given),0.44
Cc1cc(C(=O)CSc2nnc3ccccn23)c(C)n1-c1ccc(F)cc1,-1.5
O=C(c1nn2c(c1Cl)NC(c1ccc(Br)cc1)CC2C(F)(F)F)N1CCCCC1 (stereo not given),-1.3
COc1ccc(OCC(O)Cn2c[n+](C)c3ccccc32)cc1 (stereo not given),-0.74
CC1=C(C(=O)OC2CCCCC2)C(c2ccc(N(C)C)cc2)C2=C(CCCC2=O)N1 (stereo not given),0.92
CCOC(=O)c1[nH]c(Cc2[nH]c(C(=O)OCC)c(C)c2C)c(C)c1C,-0.8
Oc1ccccc1C1=NN2C(C1)c1ccccc1OC2c1cccs1 (stereo not given),6.8
CSc1nnc2c(n1)OC(c1ccc(N(C)C)cc1)Nc1ccccc1-2 (stereo not given),23
COc1ccc(OC)c(CN2CCN(Cc3ccc(SC)cc3)CC2)c1,2.2
COc1cccc(NC2SC(=O)N(c3ccccc3)C2=O)c1 (stereo not given),49*
CCOC(=O)c1ccc2nc(C(F)(F)F)cc(NC3CCN(Cc4ccccc4)CC3)c2c1,-3.1
COC(=O)C1=NN(c2ccc(C)cc2)C2C(=O)N(c3ccc(Cl)cc3)C(=O)C12 (stereo not given),0.83
O=C(c1ccncc1)N(c1cc2sc(=O)oc2c2ccccc12)S(=O)(=O)c1ccc(F)cc1,-2.7
Cc1cc2n(n1)C(c1ccc(N(C)C)cc1)Nc1c(C)cccc1-2 (stereo not given),6*
SMILES,Dicer processing
COc1ccc(CNCc2ccc(Br)cc2)c(OC)c1,0.88
COc1ccc(-c2nc(SCc3ccccc3)n(S(C)(=O)=O)n2)cc1,5.2*
Cc1[nH]n(-c2ccccc2)c(=O)c1C(c1ccccn1)c1c(C)[nH]n(-c2ccccc2)c1=O,-4.6
O=C(c1ccco1)c1cn(CC(=O)N2CCc3ccccc3C2)c2ccccc12,-0.53
Cc1ccc(C2C3=C(CC(c4ccccc4)CC3=O)Nc3nc(C(F)(F)F)nn32)cc1 (stereo not given),3*
COC(=O)c1ccccc1NC(=S)Sc1ccc(Cl)cc1,-1.5
CCCN(CCC)C1=C(C(=O)c2ccccc2)N(CC(N)=O)S(=O)(=O)c2ccccc21,3.5*
Cc1oc(C(=O)NC(=O)Nc2cccc(C(F)(F)F)c2)nc1-c1ccccc1,-0.82
N#Cc1c(NC(=O)c2ccc(S(=O)(=O)N3CCCC3)cc2)sc2c1CCC2,0.55
CCN(CC)CCNc1nc2c(c(=O)n(C)c(=O)n2C)n1Cc1ccc(F)cc1,3.3*
COc1nccnc1NS(=O)(=O)c1ccc(NCc2cc(Br)ccc2O)cc1,6.3*
CSC1=C(C#N)C(c2ccccc2Cl)CC(=O)N1 (stereo not given),-0.03
O=[N+]([O-])c1cc(C(F)(F)F)ccc1Oc1ccc(F)cc1,24
COc1ccc(S(=O)(=O)N2CCN(C)CC2)c2ccccc12,6.1*
CCOC(=O)c1c(C)n(-c2ccc(OC)cc2)c2ccc(O)cc12,4.7*
Cc1nn(Cc2nnc(SCC(=O)Nc3ccc(Cl)cc3Cl)o2)c(C)c1Br,-1.1
CCN(CC)C(=S)Oc1c(C)cc(C)cc1C,0.56
O=C(Oc1ccc2c(=O)c(Oc3ccccc3Br)coc2c1)c1ccco1,1.7
Cc1ccc(/C=N/Nc2ncnc3sc(-c4ccccc4)cc23)o1,3.8*
Cc1cc(NC(=O)NCC(O)c2ccccc2)c(C(F)(F)F)o1 (stereo not given),-1.3
CC1CN(c2ccc(Oc3nc4c(Cl)cc(Cl)cc4s3)c([N+](=O)[O-])c2)CC(C)O1 (stereo not given),0.76
FC(F)(F)c1cc(Cl)c2nc(-c3n[nH]c(=S)o3)cn2c1,0.12
COc1cccc(-c2cnc(NCc3cccc(Br)c3)n2C)c1,-0.78
Nc1ccc(-c2nc3cc4ccccc4cc3[nH]2)cc1,4*
C=CCOc1ccc(C2C(C(=O)OC)=C(C)NC3=C2C(=O)c2ccccc23)cc1OCC (stereo not given),-0.3
SMILES,Dicer processing
O=C(Oc1c(Cl)cc(Cl)c2cccnc12)c1cccs1,1.4
O=S(=O)(O)c1ccc2nc(-c3ccccc3)[nH]c2c1,0.87
CCCCCCOc1ccc(NS(=O)(=O)c2ccc(OC)cc2)cc1,0.87
CCOC(=O)NC(=S)NCCC1CCNCC1,1.4
COc1ccc(C2CC(=O)C3=C(C2)Nc2ccccc2NC3c2ccccc2Cl)cc1OC (stereo not given),0.78
CCOC(=O)C1=C(C)NC(C)=C(C(=O)OCC)C1c1ccc(OC)cc1Cl,0.75
CC[n+]1c(/C=C/Nc2ccccc2)sc2c(C)c(C)sc21,2.4
CCc1ccc(C(=O)/C=C/Nc2ccc(Cl)cc2Cl)cc1,-0.38
CN(n1cnc2ccsc2c1=O)S(C)(=O)=O,-0.09
CCOC(=O)COc1ccc(C)cc1C(=O)c1ccn2nc(-c3ccc(OC)cc3)cc2n1,-6.9
CC(=O)/C(N=Nc1ccc(C)cc1[N+](=O)[O-])=C(\C)O,3.2*
COc1ccc(C2Nc3n[nH]c(C)c3C3=C2C(=O)CC(C)(C)C3)cc1 (stereo not given),-0.56
COC(=O)c1ccc(Oc2nc(N(C)C)nc(N(C)C)n2)cc1,-0.06
O=C(O)CN1C(c2ccccc2O)Nc2ccc(Br)cc2C1c1ccccc1 (stereo not given),3.1*
Nc1ncnc2oc(-c3ccccc3)nc12,-0.92
O=C(CSc1nc2sc3c(c2c(=O)[nH]1)CCCC3)N1CCCCC1,-0.27
Cc1ccc(/C=C/c2onc(C)c2[N+](=O)[O-])o1,-1.3

# Screens as filed in PubChem.
